Results from PubChem BioAssay (EPA / NIEHS).
The source made the active and inactive calls. How the source made its calls: active means hit-call score of the fitted dose curve at least 0.9, where 1 is the maximum; inactive means score below 0.9.

Key:
[1] = UKN5_HCS_SBAD2_cell_viability: Viability Assessment in the University of Konstanz (UKN) Leist Lab Neurite Outgrowth Assay in human iPSC-derived immature Dorsal Root Ganglia Neurons (UKN5) (AID 2284056)
Summary of the method: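 iPSC-derived immature peripheral neurons (SBAD2) seeded on Matrigel with CHIR99021, SU5402 and DAPT, dosed 1 h later for 24 h. Viability from Hoechst H-33342 and calcein-AM live staining, high-content imaging; bidirectional fit versus DMSO.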

[2] = UKN5_HCS_SBAD2_neurite_outgrowth: University of Konstanz (UKN) Leist Lab Neurite Outgrowth Assay in human iPSC-derived immature Dorsal Root Ganglia Neurons (UKN5) (AID 2284070); conditions: actives raise or lower the signal
Summary of the method: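 SBAD2 iPSC-derived immature peripheral neurons on Matrigel, 100.000 cells/cm2, medium with CHIR99021 (1.5 uM), SU5402 (5 uM), DAPT (5 uM); compound added 1 h post-seeding for 24 h. Calcein-AM neurite area by high-content imaging; Hoechst H-33342 viability; bidirectional fit vs DMSO.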

[3] = UKN2_HCS_IMR90_neural_migration: University of Konstanz (UKN) Leist Lab Neural Crest Cell Migration Assay in human induced IMR90 Pluripotent Stem Cells (UKN2) (AID 2284204); conditions: actives raise or lower the signal
Summary of the method: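 iPSC-derived IMR90 neural crest cells seeded around stoppers on PLO/laminin/fibronectin; migration started in N2-S medium with EGF/FGF, compounds added after 24 h for 24 h. Migration into cell-free area imaged after calcein-AM/Hoechst staining; bidirectional fit versus DMSO.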

[4] = UKN4_HCS_LUHMES_neurite_outgrowth: University of Konstanz (UKN) Leist Lab Neurite Outgrowth Assay in human LUHMES cells (UKN4) (AID 2284206); conditions: actives raise or lower the signal
Summary of the method: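 Human LUHMES neuronal precursors, differentiated 2 days then replated without cAMP and GDNF, exposed to compounds for 24 h. Neurite area imaged by high-content microscopy after calcein-AM live staining; Hoechst H-33342 for viability; bidirectional fit versus DMSO.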

[5] = UKN4_HCS_LUHMES_cell_viability: Viability Assessment in the University of Konstanz (UKN) Leist Lab Neurite Outgrowth Assay in human LUHMES cells (UKN4) (AID 2284232)
Summary of the method: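 LUHMES precursors differentiated 2 days, replated at 30000 cells/well without cAMP/GDNF, then compound-treated 24 h. Viability from Hoechst H-33342 and calcein-AM live staining (30 min) by high-content fluorescence imaging; bidirectional fit versus DMSO.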

Measured: outcome

Cc1ccccc1
inactive: all assays above
